# Values joined by “and” are separate entries in the source; they are usually repeats but may differ in a detail not shown here. Identical values can stand only once. Inconclusive results are not listed. Active and inactive are the calls of the source.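 The calls were made as follows, unless noted: active = compounds whose cell count with miR-34 switched on is under 0.7 times the count with it off; inactive = the rest.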
# How the values were obtained:
# [1] = Wnt pathway potentiators raising nuclear beta-catenin – imaging, WNT3A-conditioned medium, mouse C2C12, NPC library, primary screen (AID 1117326; in the data active = nuclear beta-catenin stimulation mostly above about 4.2%, no sharp cut-off; inactive = mostly below about 10%; also: reference of the scale not given here); conditions: stronger effect = higher value
# [2] = stimulators of insulin release from INS-1E, primary screen, cell-based, 5 mM glucose, NPC library (AID 1117329;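 active = compound raises insulin release from rat beta cells at 5 mM glucose, no numeric limit stated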; also: reference of the scale not given here); conditions: rat INS-1E insulin secretion, at 10 µM, stronger effect = higher value
# [3] = growth inhibition of GSK3B-pretreated HCT116 cells – cell-based, CellTiter-Glo, 0.2 to 20 µM (AID 1117336;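 active = compounds lowering colon cancer cell viability after pretreatment blocking the GSK3B kinase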); conditions: HCT116 viability after GSK3B inhibitor, at 20 µM, stronger effect = higher value
# [4] = inhibition of endothelial tube formation, primary screen, imaging, VEGF stimulated, CD31 staining, tube area, NPC library (AID 1117340;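 active = compound that reduces growth-factor-driven endothelial tube area in a mixed cell culture, no cutoff stated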); conditions: VEGF-stimulated ADSC/ECFC co-culture, at 10 µM, stronger effect = higher value
# [5] = GLP1 release stimulators, primary, NCI-H716, NPC library (AID 1117341;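 active = compound raises GLP1 secretion from the human gut endocrine cells, with no numeric limit stated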; also: reference of the scale not given here); conditions: NCI-H716 cells, at 10 µM, stronger effect = higher value
# [6] = HCT116 colon cancer cell growth inhibition, primary screen, CellTiter-Glo luminescence, NPC library (AID 1117342;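 active = compounds that lower survival of HCT116 colon cancer cells in the luminescence readout, no numeric limit stated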); conditions: at 20 µM (top of the series)
# [7] = reduced SW480 viability measured with CellTiter-Glo, NPC library, primary (AID 1117343;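 active = compounds that lower viability of the colon cancer cells in the luminescence readout, with no numeric limit stated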); conditions: CellTiter-Glo luminescence; at 20 µM (top of the series) unless noted
# [8] = NPC library primary testing for decreased DLD-1 cell viability via CellTiter-Glo (AID 1117346;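 active = compounds that lower survival of DLD-1 colon cancer cells in the luminescence readout, no cutoff given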); conditions: DLD-1 viability, CellTiter-Glo luminescence; at 20 µM (top of the series)
# [9] = tested on: Aerobactin synthetase IucA (Klebsiella pneumoniae); experiment: inhibition of K. pneumoniae IucA enzyme – biochemical, Tocris library, absorbance (AID 1345561; call rule not given here;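 also: 100% = enzyme without compound and 0% = no enzyme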); conditions: purified IucA enzyme assay, absorbance (OD) read-out; stronger effect = lower value;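 tested at 8 µM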
# [10] = viability loss in pontine glioma line – cell-based, SU-DIPG-XIII, MIPE4.0, CellTiter-Glo, qHTS, dose response (AID 1347061; cut-off not given, nearly all actives have AC50 up to about 37 µM;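 also: cells exposed to compound for 48 hours before readout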); conditions: CellTiter-Glo ATP luminescence
# [11] = viability loss in pontine glioma line – cell-based, JHH-DIPG-1, MIPE4.0, CellTiter-Glo, qHTS, dose response (AID 1347062; cut-off not given, nearly all actives have AC50 up to about 27 µM); conditions: JHH-DIPG-1 viability, CellTiter-Glo ATP luminescence
# [12] = growth inhibition of DIPG cells – cell-based, MIPE5.0 library, qHTS (AID 1347068; cut-off not given, nearly all actives have IC50 up to about 30 µM); conditions: SU-DIPG-XXV viability
# [13] = viability loss with induced miR-34 in A549 – imaging, A549 dox-inducible miR-34, nuclei and caspase counts, primary screen (AID 1347080); conditions: A549 miR-34 inducible, Hoechst nuclei count, 48 h
# [14] = galactose survival enhancers in mitochondrial complex I cybrids – cell-based, galactose medium, ATP luminescence, primary screen (AID 1645843;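 active = z-score of at least 1.8 in each of two replicates, scored against plate mean and spread of sample wells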;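 also: positive z means more ATP and so rescue of galactose-driven cybrid death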); conditions: complex I mutant cybrid cells, 72 h, stronger effect = higher value
# [15] = P. berghei load reduction in hepatocytes – cell-based, HepG2, luciferase luminescence, HepG2 viability, primary screen (AID 624349; in the data active = parasite load remaining mostly below about 12%, no sharp cut-off; inactive = mostly above about 10%;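 also: 100% = mean of DMSO negative control wells on the same plate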); conditions: P. berghei liver stage in HepG2, luciferase luminescence, concentration not given here; parasite load remaining: stronger effect = lower value; viability: measured here: HepG2 viability without parasites
# [16] = MELAS cybrid and Rieske KO viability enhancers – cell-based, MELAS cybrids, Rieske KO mouse fibroblasts, CellTiter-Glo, primary screen (AID 1508586;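 active = mean z-score across replicates of 1.96 or higher in either the MELAS or the Rieske mutant cell line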;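 also: z relative to plate mean and SD of compound and empty wells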); conditions: low glucose
# [17] = stronger effect = lower value, cell number ratio, induced over uninduced
# [18] = measured here: relative caspase fold change +Dox/-Dox
# [19] = measured here: total cells with miR-34 induction, stronger effect = lower value
# [20] = measured here: total cells without miR-34 induction
# [21] = MELAS cybrid survival, CellTiter-Glo 48 h, stronger effect = higher value
# [22] = Rieske KO mouse fibroblast survival, CellTiter-Glo 72 h
compound,measurement,setting,value
Cn1ccc2cc3c(cc21)CCN3C(=O)Nc1cccnc1,nuclear beta-catenin stimulation,[1]; at 10 µM,0.8% (inactive)
same,nuclear beta-catenin stimulation,"[1]; stimulation, at 2 µM",-1.3%
same,insulin secretion stimulation,[2],-1.4% (inactive)
same,viability decrease,[3],-4.4% (inactive)
same,tube area decrease,[4],-4.4% (active)
same,GLP1 secretion stimulation,[5],0.1% (inactive)
same,inhibition of viability,[6],24.2% (inactive)
same,viability decrease (inhibition),[7],12.7% (inactive)
same,viability decrease (inhibition),[8],-22.3% (inactive)
same,remaining activity,[9],117% (inactive)
same,AC50,[10],14.8 µM (active)
same,outcome,[11],inactive
same,outcome,[12],inactive
same,fold change,[13]; [17],1.01 (inactive) and 0.974 (inactive)
same,fold change,[13]; [18],1.08 and 0.723
same,cell count,[13]; [19],11100 and 8340
same,cell count,[13]; [20],11000 and 8560
same,z-score,[14],1.23 (inactive) and 0.545 (inactive)
CN=C(NC#N)NCCSCc1csc(N=C(N)N)n1,parasite load remaining,[15],42.8% (inactive)
same,viability,[15],132%
same,nuclear beta-catenin stimulation,[1]; at 10 µM,-0.6% (inactive)
same,nuclear beta-catenin stimulation,"[1]; stimulation, at 2 µM",-1.8%
same,insulin secretion stimulation,[2],0.3% (inactive)
same,viability decrease,[3],5.8% (inactive)
same,tube area decrease,[4],14.5% (inactive)
same,GLP1 secretion stimulation,[5],0% (inactive)
same,inhibition of viability,[6],-2.7% (inactive)
same,viability decrease (inhibition),[7],-14.2% (inactive)
same,viability decrease (inhibition),[8],-5.4% (inactive)
same,remaining activity,[9],91.8% (inactive)
same,fold change,[13]; [17],0.914 (inactive) and 0.897 (inactive)
same,fold change,[13]; [18],0.888 and 0.977
same,cell count,[13]; [19],8420 and 9980
same,cell count,[13]; [20],9210 and 11100
same,z-score,[16]; [21],-0.55 (inactive)
same,z-score,[16]; [22],-0.51
same,z-score,[14],0.35 (inactive) and 0.345 (inactive)
C=CCn1c(=O)n([C@@H]2O[C@H](CO)[C@@H](O)[C@H]2O)c2nc(N)[nH]c(=O)c21,nuclear beta-catenin stimulation,[1]; at 10 µM,0.1% (inactive)
same,nuclear beta-catenin stimulation,"[1]; stimulation, at 2 µM",2.4%
same,insulin secretion stimulation,[2],-0.5% (inactive)
same,viability decrease,[3],-3.9% (inactive)
same,tube area decrease,[4],12.2% (inactive)
same,GLP1 secretion stimulation,[5],0.6% (inactive)
same,inhibition of viability,[6],2.2% (inactive)
same,viability decrease (inhibition),[7],-8.4% (inactive)
same,viability decrease (inhibition),[8],1% (inactive)
same,remaining activity,[9],101% (inactive)
same,fold change,[13]; [17],0.961 (inactive)
same,fold change,[13]; [18],1.57
same,cell count,[13]; [19],9010
same,cell count,[13]; [20],9380
same,z-score,[14],0.185 (inactive)
CN=C(NC#N)Nc1ccc(C2=NNC(=O)CC2C)cc1 (stereo not drawn),parasite load remaining,[15],25% (inactive)
same,viability,[15],67%
same,nuclear beta-catenin stimulation,[1]; at 10 µM,-0.7% (inactive)
same,nuclear beta-catenin stimulation,"[1]; stimulation, at 2 µM",-0.1%
same,insulin secretion stimulation,[2],0.3% (inactive)
same,viability decrease,[3],-15.4% (inactive)
same,tube area decrease,[4],-8.1% (inactive)
same,GLP1 secretion stimulation,[5],-1.9% (inactive)
same,inhibition of viability,[6],-3.9% (inactive)
same,viability decrease (inhibition),[7],4.1% (inactive)
same,viability decrease (inhibition),[8],-10.5% (inactive)
same,remaining activity,[9],117% (inactive)
same,fold change,[13]; [17],0.976 (inactive) and 0.925 (inactive) and 0.857 (inactive)
same,fold change,[13]; [18],0.912 and 0.898 and 1.1
same,cell count,[13]; [19],6170 and 8930 and 9670
same,cell count,[13]; [20],6320 and 9660 and 11300
same,z-score,[16]; [21],0.199 (inactive)
same,z-score,[16]; [22],0.162
same,z-score,[14],0.095 (inactive) and 0.625 (inactive)
COCCOC(=O)C1=C(C)NC(C)=C(C(=O)OC/C=C/c2ccccc2)C1c1cccc([N+](=O)[O-])c1 (stereo not drawn),parasite load remaining,[15],41.2% (inactive)
same,viability,[15],106%
same,nuclear beta-catenin stimulation,[1]; at 10 µM,2.6% (inactive)
same,nuclear beta-catenin stimulation,"[1]; stimulation, at 2 µM",0.8%
same,insulin secretion stimulation,[2],-0.8% (inactive)
same,viability decrease,[3],77.2% (active)
same,tube area decrease,[4],104% (active)
same,GLP1 secretion stimulation,[5],-1.2% (inactive)
same,inhibition of viability,[6],77% (active)
same,viability decrease (inhibition),[7],87.1% (active)
same,viability decrease (inhibition),[8],86.4% (active)
same,remaining activity,[9],100% (inactive)
same,fold change,[13]; [17],1.33 (inactive) and 0.874 (inactive) and 0.908 (inactive)
same,fold change,[13]; [18],0.592 and 1.2 and 1.19
same,cell count,[13]; [19],2620 and 3270 and 8480
same,cell count,[13]; [20],1970 and 3740 and 9340
same,z-score,[16]; [21],0.948 (inactive) and 0.937 (inactive)
same,z-score,[16]; [22],1.43 and 0.674
same,z-score,[14],-1.04 (inactive) and -0.7 (inactive) and -0.745 (inactive)
CN1CCC(Nc2ncc3ncnc(Nc4ccc(F)c(Cl)c4)c3n2)CC1,nuclear beta-catenin stimulation,[1]; at 10 µM,11.6% (inactive)
same,nuclear beta-catenin stimulation,"[1]; stimulation, at 2 µM",0.1%
same,insulin secretion stimulation,[2],5.85% (inactive)
same,viability decrease,[3],57.4% (active)
same,tube area decrease,[4],-4.5% (inactive)
same,GLP1 secretion stimulation,[5],6.3% (inactive)
same,inhibition of viability,[6],73.7% (active)
same,viability decrease (inhibition),[7],97.8% (active)
same,viability decrease (inhibition),[8],78.2% (active)
same,remaining activity,[9],123% (inactive)
same,fold change,[13]; [17],1.35 (inactive)
same,fold change,[13]; [18],0.869
same,cell count,[13]; [19],3140
same,cell count,[13]; [20],2330
same,z-score,[14],-0.455 (inactive)
CCc1cc(Cl)c(OC)c(C(=O)NC[C@@H]2CCCN2CC)c1O,parasite load remaining,[15],103% (inactive)
same,viability,[15],87.5%
same,nuclear beta-catenin stimulation,[1]; at 10 µM,4.5% (inactive)
same,nuclear beta-catenin stimulation,"[1]; stimulation, at 2 µM",1.7%
same,insulin secretion stimulation,[2],5.2% (inactive)
same,viability decrease,[3],-86.7% (inactive)
same,tube area decrease,[4],2.8% (inactive)
same,GLP1 secretion stimulation,[5],5.8% (inactive)
same,inhibition of viability,[6],51.9% (active)
same,viability decrease (inhibition),[7],58.3% (active)
same,viability decrease (inhibition),[8],14.4% (inactive)
same,remaining activity,[9],112% (inactive)
same,fold change,[13]; [17],0.835 (inactive) and 0.921 (inactive)
same,fold change,[13]; [18],0.937 and 0.744
same,cell count,[13]; [19],7860 and 8160
same,cell count,[13]; [20],9410 and 8850
same,z-score,[16]; [21],0.117 (inactive)
same,z-score,[16]; [22],0.179
same,z-score,[14],-0.605 (inactive)
COc1ccc(CCN(C)CCCN2CCc3cc(OC)c(OC)cc3CC2=O)cc1OC,nuclear beta-catenin stimulation,[1]; at 10 µM,1.2% (inactive)
same,nuclear beta-catenin stimulation,"[1]; stimulation, at 2 µM",0%
same,insulin secretion stimulation,[2],10.7% (inactive)
same,viability decrease,[3],-11.1% (inactive)
same,tube area decrease,[4],-12.6% (inactive)
same,GLP1 secretion stimulation,[5],7.6% (inactive)
same,inhibition of viability,[6],7.5% (inactive)
same,viability decrease (inhibition),[7],-4.7% (inactive)
same,viability decrease (inhibition),[8],12.1% (inactive)
same,remaining activity,[9],98.9% (inactive)
same,fold change,[13]; [17],0.903 (inactive)
same,fold change,[13]; [18],1.41
same,cell count,[13]; [19],8020
same,cell count,[13]; [20],8880
same,z-score,[14],-0.34 (inactive)
CCN1CCC[C@H]1CNC(=O)c1c(OC)ccc(Br)c1OC,parasite load remaining,[15],122% (inactive) and 75.7% (inactive)
same,viability,[15],119% and 100%
same,nuclear beta-catenin stimulation,[1]; at 10 µM,0.4% (inactive)
same,nuclear beta-catenin stimulation,"[1]; stimulation, at 2 µM",-0.6%
same,insulin secretion stimulation,[2],6.1% (inactive)
same,viability decrease,[3],-9.5% (inactive)
same,tube area decrease,[4],19.3% (active)
same,GLP1 secretion stimulation,[5],0.8% (inactive)
same,inhibition of viability,[6],6.8% (inactive)
same,viability decrease (inhibition),[7],-6.9% (inactive)
same,viability decrease (inhibition),[8],6.8% (inactive)
same,remaining activity,[9],89% (inactive)
same,fold change,[13]; [17],0.989 (inactive) and 0.971 (inactive) and 0.881 (inactive)
same,fold change,[13]; [18],0.662 and 1.03 and 1.37
same,cell count,[13]; [19],9050 and 9640 and 10200
same,cell count,[13]; [20],9150 and 9920 and 11500
same,z-score,[16]; [21],0.167 (inactive) and 0.0526 (inactive)
same,z-score,[16]; [22],-0.0474 and -0.355
same,z-score,[14],0.63 (inactive) and 0.485 (inactive)
